Assay outcomes (PubChem BioAssay)
This is a sample that favours compounds with a hit; in the whole collection about 3% have one here.
PAX8 inh HTS = inhibitors of PAX8 transcriptional activity in RMG-I cells. RMG-I TPO-luciferase reporter, SteadyGlo, 24 h. actives 1.2% (n = 360,000). inhibition, % at 12.6 µM. AID 652154;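 active = mean replicate inhibition at least 60% with every replicate also reaching 60%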;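 note: luciferase light reporting Pax8 driven TPO promoter activity; plate controls were median of neutral control wells for no effect and mitoxantrone controls for full effect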
Shn3 3UTR inh = Schnurri-3 reporter inhibition in Clone20 osteoblasts; Clone20 osteoblast Shn3 3'UTR firefly luciferase, 24 h; inhibition, % at 12.5 µM; actives 0.52% (n = 360,000);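 active = mean inhibition of at least 75% with every replicate also reaching 75%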;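 note: 0% = median of neutral control wells and 100% = pilot-screen positive control compound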
ABHD5 PLIN5 PPI = blocks binding of human ABHD5 to perilipin-5; Split G. princeps luciferase complementation, luminescence, 4 h; inhibition, % at 4 µM; AID 602281; actives 0.78% (n = 360,000); Q00G26+Q8WTS1;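 active = inhibition above the mean inhibition across every tested compound plus 3 SD, cut at about 22% in these data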;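 note: 0% = DMSO only wells and the 100% control is not disclosed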
Target sequence (Q00G26 whole entry, looked up): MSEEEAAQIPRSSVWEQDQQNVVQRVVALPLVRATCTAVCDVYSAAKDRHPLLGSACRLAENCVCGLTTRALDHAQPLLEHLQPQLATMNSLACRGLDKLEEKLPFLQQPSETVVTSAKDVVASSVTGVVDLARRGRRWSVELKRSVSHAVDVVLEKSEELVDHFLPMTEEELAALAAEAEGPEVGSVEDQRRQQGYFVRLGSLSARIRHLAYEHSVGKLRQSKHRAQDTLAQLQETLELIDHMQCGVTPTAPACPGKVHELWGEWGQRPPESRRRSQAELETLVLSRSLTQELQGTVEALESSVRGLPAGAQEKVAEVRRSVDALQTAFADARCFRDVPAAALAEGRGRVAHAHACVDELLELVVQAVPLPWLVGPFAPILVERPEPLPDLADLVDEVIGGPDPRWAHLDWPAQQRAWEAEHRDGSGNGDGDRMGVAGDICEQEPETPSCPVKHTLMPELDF
Target sequence (Q8WTS1 whole entry, looked up): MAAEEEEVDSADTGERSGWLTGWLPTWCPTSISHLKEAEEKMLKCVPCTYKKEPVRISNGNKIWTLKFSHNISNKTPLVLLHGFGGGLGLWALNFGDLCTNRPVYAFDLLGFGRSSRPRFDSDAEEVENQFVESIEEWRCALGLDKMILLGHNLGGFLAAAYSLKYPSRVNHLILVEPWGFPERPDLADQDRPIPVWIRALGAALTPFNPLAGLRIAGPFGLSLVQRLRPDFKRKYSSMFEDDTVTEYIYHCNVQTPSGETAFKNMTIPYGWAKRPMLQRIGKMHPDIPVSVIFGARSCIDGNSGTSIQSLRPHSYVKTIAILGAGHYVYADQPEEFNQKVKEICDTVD
EWS-Fli block = blocks EWS/Fli oncoprotein-driven transcription; inhibition, % at 12.6 µM; A673 NR0B1-luciferase reporter, viability-normalised; actives 0.67% (n = 350,000);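 active = mean inhibition of at least 50% after viability correction, with every replicate also passing that limit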;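 note: firefly luciferase signal divided by Alamar Blue viability fluorescence both relative to DMSO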
Peg3 prom inh = reduces Peg3 promoter-driven luciferase expression in HeLa. inhibition, % at 20 µM. HeLa PEG-Prom luciferase reporter, luminescence, overnight. AID 588405. actives 1.7% (n = 360,000);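 active = inhibition of at least 50% at 20 µM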
MITF TRPM1 inh = inhibitors of MITF-driven TRPM1 promoter in melanoma cells; inhibition, % at 12.5 µM; SK-MEL-5 TRPM1 promoter luciferase, 24 h; AID 488899; actives 0.83% (n = 330,000);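 active = mean inhibition across replicates of 60% or more, whatever share of single replicates reaches that level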
* marks the source's active call; other numbers are inactive results; ? = inconclusive; nt = no result given.

SMILES	PAX8 inh HTS	Shn3 3UTR inh	ABHD5 PLIN5 PPI	EWS-Fli block	Peg3 prom inh	MITF TRPM1 inh
Cc1cc(O)c2c(c1O)C(=O)[C@]13C(=C2O)C(=O)[C@@H]2[C@@H](O)[C@H]1[C@@H]1[C@H](O)[C@H]3C(=O)C3=C(O)c4c(O)cc(C)c(O)c4C(=O)[C@]312	nt	92.0*	-2.0	nt	30.3	?
O=C(CSc1nnc(Cc2cccs2)n1C1CCCCC1)N1CCN(C(=O)c2ccco2)CC1	73.6*	7.0	2.5	nt	-26.3	25.3
CCCCCc1cc(=O)oc2c(C(CCN(CC)CC)c3ccc(N(C)C)cc3)c(OC)cc(OC)c12 (stereo not drawn)	?	12.5	18.9	20.9	99.6*	88.9*
O=C(Nc1ccc(F)cc1)N1CCCCN2[C@H](CO)[C@@H](c3ccc(C#Cc4ccccc4)cc3)[C@H]2C1	38.9	nt	nt	3.0	nt	nt
CCCCC(CC)CN=C(N)NC(N)=NCCCCCCN=C(N)NC(N)=NCC(CC)CCCC (stereo not drawn)	nt	96.8*	16.2	nt	102.6*	109.8*
O=C(Nc1ccc(C(F)(F)F)cc1)Nc1ccc2c(c1)[C@@H]1C[C@H](CC(=O)N3CCc4ccccc4C3)O[C@H](CO)[C@@H]1O2	108.8*	nt	nt	26.7	nt	nt
CS(=O)(=O)N1[C@@H](C#N)[C@H](c2ccc(-c3ccccc3F)cc2)[C@@H]1CO	7.3	nt	nt	-4.3	nt	nt
COc1cccc(NC(=O)N2[C@@H]3CNC[C@H]2C3c2ccc(-c3cccnc3)cc2)c1 (stereo partly drawn)	nt	nt	nt	-1.1	nt	nt
CO[C@H]1CN(C)C(=O)c2ccc(NC(=O)Nc3ccc(Cl)cc3)cc2OC[C@@H](C)NC[C@@H]1C	nt	nt	nt	4.9	nt	nt
CCS(=O)(=O)N1CC(=O)N2[C@H](CO)[C@@H](c3ccc(-c4ccccc4F)cc3)[C@H]2C1	80.7*	nt	nt	10.7	nt	nt
CCOC(=O)c1cccc(NC(=O)c2cc3ccccc3o2)c1	-79.4	-93.1	0.9	84.1*	-229.7	-23.8
COc1ccc(C(=O)NNC(=O)Cc2nc3ccccc3n2C)cc1	67.7*	11.2	-6.1	6.8	6.3	-0.6
CN=C1c2cc3cc(OC)ccc3n2CCN1Cc1ccccc1	nt	89.7*	5.0	nt	3.2	5.5
COc1ccc(NC(=O)N(C)C[C@@H]2Oc3ccc(NC(=O)Cc4ccccc4)cc3C(=O)N([C@@H](C)CO)C[C@H]2C)cc1	-20.1	nt	nt	1.0	nt	nt
CN(C)CC(=O)Nc1ccc2c(c1)[C@H]1C[C@H](CC(=O)NCc3ccncc3)O[C@@H](CO)[C@H]1O2	-5.2	nt	nt	-2.5	nt	nt
CCOC(=O)c1sc(Nc2nc3c(OC)cccc3s2)cc1C	-66.2	-25.1	-2.2	nt	77.3*	-44.9
COc1ccccc1NC(=O)N1CCCCN2[C@H](CO)[C@H](c3ccc(-c4ccc(C)cc4)cc3)[C@H]2C1	80.4*	nt	nt	39.6	nt	nt
CC(C)C[C@H](CO)N(Cc1ccccc1)S(=O)(=O)N(Cc1ccccc1)[C@@H](CO)CC(C)C	42.1	66.2	-16.1	26.9	53.4*	24.3
C[C@H](CO)N1C[C@H](C)[C@H](CN(C)Cc2ccc(-c3ccccc3)cc2)Oc2ccc(NC(=O)Cc3ccccc3)cc2CC1=O	65.9*	nt	nt	31.0	nt	nt
COc1ccc(-c2cn(CC[C@@H]3CC[C@@H](NC(=O)NC(C)C)[C@@H](CO)O3)nn2)cc1	-19.6	nt	nt	-2.6	nt	nt
COc1ccc(C2c3c(ncn(CCN4CCOCC4)c3=N)Oc3ccc4ccccc4c32)cc1 (stereo not drawn)	nt	-15.3	13.9	nt	60.3*	59.8
COc1ccccc1/C=C1\CCCC2=C1Nc1nnnn1C2c1ccccc1OC (stereo not drawn)	-2.3	91.0*	9.9	nt	101.3*	49.8
C[C@H](CO)N1C[C@H](C)[C@H](CN(C)C(=O)c2ccc(N3CCN(C)CC3)cc2)OCc2cn(nn2)CCCC1=O	-8.0	nt	nt	-3.2	nt	nt
NC(=O)C1=CC2C3C=CC2(O)C(=O)OC3O1 (stereo not drawn)	-82.8	-16.5	-3.5	-1.2	101.5*	71.2*
COc1ccc(S(=O)(=O)N(C)C[C@@H]2Oc3ccc(NS(=O)(=O)c4ccccc4)cc3CC(=O)N([C@@H](C)CO)C[C@H]2C)cc1	-7.2	nt	nt	2.8	nt	nt
SMILES	PAX8 inh HTS	Shn3 3UTR inh	ABHD5 PLIN5 PPI	EWS-Fli block	Peg3 prom inh	MITF TRPM1 inh
O=C(Cc1ccccc1)N/N=C/c1cc(Br)cc(Br)c1O	24.8	24.8	2.2	15.7	53.7*	20.0
Brc1ccc2nc(-c3ccccc3)c(Cc3ccsc3)n2c1	-63.6	-22.0	-9.9	-77.9	-233.8	nt
O=C(Nc1nccs1)c1cc(Cl)ccc1[N+](=O)[O-]	-3.9	11.2	0.8	nt	4.6	13.3
C[C@@H]1CN([C@H](C)CO)C(=O)Cc2cc(NC(=O)Nc3cccc4ccccc34)ccc2O[C@@H]1CN(C)S(=O)(=O)c1ccc(Cl)cc1	10.6	nt	nt	12.6	nt	nt
CCCc1cc(-c2[nH]ncc2-c2ccc3c(c2)OCCCO3)c(O)cc1O	nt	32.5	-15.0	nt	68.9*	13.9
Oc1ccc2ccccc2c1CN1CC2CCC(CC2)C1	83.8*	0.1	11.1	11.6	-3.3	-1.1
CCOC(=O)C1(Cc2cccc(OC)c2)CCN(C/C=C/c2ccc(OC)cc2)CC1	-1.5	88.0*	-2.1	18.3	7.1	10.4
COc1cc(-c2noc(C)c2C#Cc2ccccn2)cc(OC)c1OC	29.1	9.7	-8.8	53.7*	-3.2	20.8
O=C(CC1C(=O)NCCN1Cc1ccoc1)NCCCn1ncc2ccccc21 (stereo not drawn)	-24.5	-2.3	33.4*	-4.5	-2.9	-2.3
COC(=O)c1cccc(NC(=S)Nc2ccc(Cl)c(Cl)c2)c1	-2.1	nt	-7.1	-13.8	0.8	3.0
CCCCCn1c(N(C)Cc2ccccc2)nc2c1c(=O)[nH]c(=O)n2C	24.1	-19.0	5.4	9.9	55.1*	8.0
CCCN1[C@H](C(=O)N[C@H](C)c2ccccc2)[C@@H](CO)[C@@H]2Cn3c(ccc(-c4ccc(F)cc4)c3=O)[C@@H]21	22.9	nt	nt	22.7	nt	nt
O=C(C1CC1)N1C[C@H]2[C@@H](c3ccccc31)[C@H](CO)N2C(=O)c1ccccc1	7.9	nt	nt	0.1	nt	nt
O=C1/C(=C/c2ccc(Cl)cc2)SC(=S)N1CCC(=O)N1CCCCC1CCO (stereo not drawn)	17.2	-20.6	-0.1	1.5	38.9	6.5
C[C@H]1CN([C@@H](C)CO)C(=O)c2cccc(NC(=O)Nc3ccc(F)cc3)c2O[C@H]1CN(C)CC1CC1	-18.3	nt	nt	18.2	nt	nt
C[C@@H]1CN([C@@H](C)CO)C(=O)Cc2cc(N(C)C)ccc2O[C@H]1CN(C)Cc1ccc(Oc2ccccc2)cc1	81.5*	nt	nt	-15.5	nt	nt
O=C(C[C@H]1CC[C@H]2[C@@H](COC[C@@H](O)CN2S(=O)(=O)c2cccc(Cl)c2)O1)Nc1ccccc1	-7.8	nt	nt	-1.8	nt	nt
C[C@@H]1CCCCO[C@@H](CN(C)Cc2ccncc2)[C@H](C)CN([C@@H](C)CO)C(=O)c2cc(NS(=O)(=O)c3ccc(Cl)cc3)ccc2O1	-8.2	nt	nt	-5.3	nt	nt
N#C[C@H]1[C@@H](c2ccccc2-c2cccc(F)c2)[C@@H](CO)N1C(=O)C1CCC1	5.7	nt	nt	1.1	nt	nt
Cc1cccc(OCC(=O)Nc2ccc3c(c2)nc(CCN2CCCCC2)n3C)c1	28.3	-28.0	5.5	3.9	-1.0	4.5
O=C(Nc1ccc(OC(F)(F)F)cc1)Nc1cccc([N+](=O)[O-])c1	59.7	52.4	-23.4	nt	55.3*	53.2
Cc1nc(-c2cccc(NC(=O)c3ccc(Cl)c(S(=O)(=O)N4CCCC4)c3)c2)cs1	1.8	58.3	2.7	-10.1	55.0*	nt
